Experiment [1] has as its system PC26. Put plainly: qHTS profiling for inhibitors of Plasmodium falciparum proliferation (AID 504749). The settings on record: P. falciparum in erythrocytes, SYBR Green DNA, 72 h; series mostly up to 28.7 µM. A digest of the protocol: (§1)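 Readout was DNA-dye fluorescence from lysed cultures, ex 485/em 535 nm. Parasitized red cells had grown 72 h with compound; data scaled between 0.29 uM artemisinin and DMSO wells and corrected using vehicle-only plates.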

Experiment [2] deals with PC49. The experiment is described as above. The settings on record: P. falciparum in erythrocytes, SYBR Green DNA, 72 h; series mostly up to 28.7 µM. In short, it runs like this:
as §1

For experiment [3], the system named is SC27B. Described as above. The following applies: P. falciparum in erythrocytes, SYBR Green DNA, 72 h; series mostly up to 28.7 µM. In short, it runs like this: as §1
Experiment [4] relates to TAB109. The description is as above. The following applies: P. falciparum in erythrocytes, SYBR Green DNA, 72 h; series mostly up to 28.7 µM. In short, it runs like this: as §1
Experiment [5] concerns TAB113. The description is as above. The settings on record: P. falciparum in erythrocytes, SYBR Green DNA, 72 h; series mostly up to 28.7 µM. In short, it runs like this: as §1
Experiment [6] concerns TAB165. Described as above. The settings on record: P. falciparum in erythrocytes, SYBR Green DNA, 72 h; series mostly up to 28.7 µM. In short, it runs like this:
as §1

Experiment [7] concerns W2. The description is as above. The following applies: P. falciparum in erythrocytes, SYBR Green DNA, 72 h; series mostly up to 28.7 µM. A digest of the protocol:
as §1

The subject of experiment [8] is CRL-7250. Briefly: Cytotoxic Profiling of Annotated Libraries Using Quantitative High-Throughput Screening (AID 1296008). On max response: on the % scale 0 is the no-effect control and ±100 the full control effect. The settings on record: Five cell lines viability, CellTiter-Glo ATP luminescence, 48-72 h; max response: stronger effect = lower value. A digest of the protocol:
(§2)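 Cells exposed to compounds for 48 or 72 hr at 37 degrees Celsius. Viability read as ATP-coupled luminescence with CellTiter-Glo after 10 min at room temperature.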
On the technique in general: Cellular ATP, detected with luciferase, serves as a proxy for viable cell number.

In experiment [9] the test system is HEK293. Described as above. The settings on record: Five cell lines viability, CellTiter-Glo ATP luminescence, 48-72 h; max response: stronger effect = lower value. A digest of the protocol:
as §2

Experiment [10] deals with HaCat. Described as above. The settings on record: Five cell lines viability, CellTiter-Glo ATP luminescence, 48-72 h; max response: stronger effect = lower value. A digest of the protocol: as §2

Records with an inconclusive call do not appear. Values without a mark were called inactive. Active and inactive are the calls of the source. The call rests on the fitted dose curve; in most records, active means well fitted inhibition curve with a large enough effect; inconclusive means small, poorly fitted or top-dose-only effect; inactive means flat fitted curve, though single readings scatter.

In PubChem BioAssay (NCATS) one finds Potency, max response and outcome data, which are given here for 20 compounds.
Further: nearly all actives have a fitted effect of over 60% in size.
Potency means the concentration at half of the fitted maximal effect.

`CC(C(=O)O)c1ccc2c(c1)[nH]c1ccc(Cl)cc12` (configuration not stated): the Potency result in experiment [1], in [2], in experiment [3], in experiment [4], in [5] and in experiment [6] was “inactive” in each case. Moreover, in [7], the Potency result is “inactive”.

Consider `CCOC(=O)c1ccccc1O`, for which the Potency result in experiment [1], in [2], in experiment [3], in [4], in [5] and in experiment [6] was “inactive” each time. In addition, the Potency entry in [7] is “inactive”. Further, the values for the max response in experiment [8] and in [10] were 3.39% and -10.3%, respectively. Moreover, the compound was called inactive in experiment [9].

As for `O=C(O)Cc1ccc(-c2ccccc2)cc1`, the Potency result in experiment [1], in [2], in [3], in [4], in experiment [5] and in experiment [6] was “inactive” in each case. Further, in experiment [7], the Potency entry was “inactive”. Besides, the values for the max response in experiment [8], in experiment [9] and in experiment [10] were -1.48%, -6.63% and -10.6%, respectively.

Regarding `Nc1ccc(C(=O)O)c(O)c1`, the Potency result in experiment [1], in experiment [2], in experiment [3], in experiment [4], in experiment [5] and in [6] was “inactive” in each case. Besides, the Potency result in experiment [7] was “inactive”. Further, the max response in experiment [8] was -0.825%; in [9], 3.06%. Further, the compound was called inactive in [10].

As for `O=C(CS)Nc1ccccc1`, the max response in experiment [8] was -21.9%; in experiment [9], -28.6%. For the same compound, in experiment [10], the outcome was inactive.

Turning to `CCCSc1ccc2nc(NC(=O)OC)[nH]c2c1`, the Potency result in experiment [1], in experiment [2], in experiment [3], in experiment [4], in experiment [5] and in [6] was “inactive” each time. The Potency was 5.96 µM (active) in experiment [8] and 0.75 µM (active) in experiment [9]. Also, in experiment [10], the max response was -6.26%.

Consider `CN(CCCOc1ccc(Cc2ccccc2)cc1)CCC(=O)O`, for which the max response is 2.73% in [8], -4.43% in experiment [9] and -16.1% in [10].

For `COc1cc2c3cc1Oc1cc(ccc1O)C[C@@H]1c4c(cc(OC)c(O)c4Oc4ccc(cc4)C[C@@H]3N(C)CC2)CC[N+]1(C)C`, the Potency entry in experiment [1], in experiment [2], in experiment [3], in [4], in experiment [5] and in experiment [6] was “inactive” in each case. Besides, the Potency result in [7] is “inactive”. In addition, the max response in [8] was 1.72%; in [10] it was 1.8%. Also, the call in experiment [9] was inactive.

As to `CC1(C)S[C@@H]2[C@H](NC(=O)[C@H](NC(=O)N3CCN(S(C)(=O)=O)C3=O)c3ccccc3)C(=O)N2[C@H]1C(=O)O`, the Potency entry in [1], in [2], in experiment [3], in experiment [4], in [5] and in [6] was “inactive” in each case. Besides, in experiment [7], the Potency result was “inactive”. Moreover, the max response in experiment [8] is 4.22%; in experiment [9], -0.837%. In addition, the call in [10] was inactive.

`CN1CCN(c2cc3c(nn2)Oc2ccccc2N3C)CC1`: the Potency result in experiment [1], in experiment [2], in [3], in experiment [4], in [5] and in experiment [6] was “inactive” throughout. Besides, the Potency result in experiment [7] is “inactive”. Moreover, the max response in [8] was -2.91%. The outcome in experiment [9] and in [10] was inactive.

Take `O=C(Nc1ccc(C(=O)O)c(O)c1)c1ccccc1`: the Potency entry in [1], in experiment [2], in experiment [3], in [4], in experiment [5] and in [6] was “inactive” each time. Besides, the Potency entry in experiment [7] was “inactive”. The outcome in experiment [8], in experiment [9] and in experiment [10] was inactive.

On to `C=CCCCCCCCCC(=O)O`, for which the Potency result in experiment [1], in experiment [2], in experiment [3], in experiment [4], in experiment [5] and in experiment [6] was “inactive” in each case. In addition, in experiment [7], the Potency result is “inactive”. For the same compound, the max response is 3.74% in experiment [8] and 0.628% in [10]. The call in experiment [9] was inactive.

On to `NCCO`, for which the max response in experiment [8] was -2.34%; in [9], 4.02%. Further, the outcome in [10] was inactive.

On to `CCNC(=O)[C@H]1O[C@@H](n2cnc3c(N)nc(NCCc4ccc(CCC(=O)O)cc4)nc32)[C@H](O)[C@@H]1O`, for which the figures for the max response in [8] and in experiment [10] were 3.23% and 2.46%, respectively. In addition, the call in experiment [9] was inactive.

For the compound `CCOc1ccc2nc(S(N)(=O)=O)sc2c1`, the Potency entry in [1], in experiment [2], in experiment [3], in experiment [4], in experiment [5] and in experiment [6] was “inactive” each time. For the same compound, in [7], the Potency entry was “inactive”. Besides, the figures for the max response in experiment [8], in experiment [9] and in [10] were -14%, -2.22% and -4.97%, respectively.

As for `[O-][n+]1ccccc1SSc1cccc[n+]1[O-]`, the Potency in [1] was 1.51 µM (active); in [2] it was 1.41 µM (active); in [3] it was 0.891 µM (active); in experiment [4], 0.891 µM (active); in [5] it was 0.891 µM (active); in experiment [6] it was 0.891 µM (active). Besides, the Potency is 0.757 µM (active) in [7], 0.461 µM (active) in experiment [8], 0.411 µM (active) in experiment [9] and 0.731 µM (active) in experiment [10].

For the compound `COC(=O)Nc1nc2ccc(C(=O)C3CC3)cc2[nH]1`, the Potency was 2.99 µM (active) in experiment [8] and 0.75 µM (active) in [9]. Also, the outcome in experiment [10] was inactive.

As to `Cc1c(Nc2ncccc2C(=O)O)cccc1C(F)(F)F`, the Potency entry in [1], in [2], in experiment [3], in experiment [4], in [5] and in experiment [6] was “inactive” in each case. For the same compound, the Potency result in experiment [7] is “inactive”. For the same compound, the max response is -2.3% in experiment [8], -18.7% in experiment [9] and 1.65% in experiment [10].

Regarding `CCNc1nc2c(ncn2[C@H]2C[C@H](O)[C@@H](CO)O2)c(=O)[nH]1`, the results for the max response in experiment [8] and in experiment [10] were 0.139% and -28.7%, respectively. Moreover, the compound was classed as inactive in experiment [9].

Consider `O=C(Nc1ccc2[nH]ncc2c1)C1CCC1`, for which, in [8], the outcome was inactive. Also, the max response is 0.86% in [9] and -2.65% in [10].
